Test results as given in ChEMBL document CHEMBL3988442, “University of Dundee, Small-Polar-MMV Screening Library” (2021).
Out of some 38,000 compounds screened, about 1,200 (3.2%) showed an effect of 50% or more. The median lay at about -58%. Many of the other results were omitted from the sample, so strong results are more common in it than they were.

What follows are compounds tested on Plasmodium falciparum (assay: Calibr Malaria Delayed Death Assay SOP). Conditions: concentration 4.99e-06 (unit not given; other assays of the set use mol/L).
Assay type: functional, organism-based
Design: scale not given: in the data most compounds retested in dose-response had high values

SMILES | Percent Effect [%]
CCOC(=O)C1(Cc2ccccc2)CCCN(Cc2nccn2CC)C1 (stereo not drawn) | 71.35
O=c1c(CN2CCCCCC2)coc(O)c1CN1CCCCCC1 | 53.69
CCN(CC)S(=O)(=O)c1ccc(C(=O)NC(C)(C)C)cc1 | -100.9
c1coc(-c2nnc(CN(Cc3cccs3)CC3CCCO3)o2)c1 (stereo not drawn) | -56.15
Cc1cnn(CCNCc2ccc(OCc3cscn3)cc2)c1 | -21.22
NC(=O)c1ccc(CN2CCC(N3CCCC3)CC2)cc1 | -126.8
O=C(O)Cn1nc(C2CC2)c2c(-c3ccco3)ccnc21 | -116
Cc1cccc(C(C)(C)CNC(=O)CN(C)S(=O)(=O)c2cccnc2)c1 | -59.91
O=C(O)C(F)(F)F.O=c1cccnn1CC1CN(CC2CCCC2)Cc2nccn2C1 (stereo not drawn) | -25.12
CO[C@H]1CCN(c2nnc(C)s2)C[C@@H]1Cc1ccccc1.O=C(O)C(F)(F)F | -43.17
C[C@@H]1CN(C(=O)C2CCS(=O)(=O)CC2)C[C@@]1(O)C1CC1 | -43.61
CN1CCn2c(-c3ccccc3)cnc2C12CCN(CC1CC1)CC2.O=C(O)C(F)(F)F.O=C(O)C(F)(F)F.O=C(O)C(F)(F)F | 80.28
CO[C@@H]1CCN(Cc2ccoc2)[C@H]1Cc1ccccc1.O=C(O)C(F)(F)F | 59.96
CC(=O)c1ccc(-c2cc(C(F)(F)F)cc(N(C)C)n2)cc1 | -183.7
CCOC(C)C(=O)N1CCN(S(C)(=O)=O)CC1 (stereo not drawn) | -95.85
CC(=O)Nn1ccc2c(nnc3c(-c4ccc(F)cc4)cnn32)c1=O | -66.29
CC(C)NCc1cccnc1N1CCN(c2ccccn2)CC1 | 3.171

SMILES | Percent Effect [%]
CCOC(=O)CSc1nnc(C(N)CC(C)C)o1.Cl (stereo not drawn) | -109.2
COc1ccc(CN2CCCC(Cn3nc(C)nc3C)C2)cc1F (stereo not drawn) | -17.07
Cc1cc(CC(C)Nc2nc(-c3cccnc3)nc3c2CNC3)[nH]n1 (stereo not drawn) | -0.4892
CC(NC(=O)N1CCNC(=O)CC1)c1c(F)cccc1Cl (stereo not drawn) | -91.59
CC1CCc2[nH]c(=O)c(C(=O)N3CCc4ccccc4C3)cc2C1 (stereo not drawn) | -106.2
CCn1ccnc1CNCC1CCN(CC(O)c2ccccc2)CC1 (stereo not drawn) | -30.37
CCn1c(=O)nc(N)c2c(-c3ccc(OC)cc3)csc21 | -67.94
CCN1C[C@H]2[C@@H](C1)N(c1ncc(F)cn1)CC[C@H]2OC.O=C(O)C(F)(F)F.O=C(O)C(F)(F)F | 33.74
CNS(=O)(=O)c1cccc(C(C)NCc2cccc(OC)c2)c1 (stereo not drawn) | -0.2291
Clc1ccccc1C1(c2ccnc(C3CCCC3)n2)CCNCC1 | 82.68
Cc1ccc2c(n1)N(CCn1cccn1)CCN(S(C)(=O)=O)C2.O=C(O)C(F)(F)F | -106
Cc1cc(CN2CCC(CNS(=O)(=O)c3ccc(C)s3)CC2)c(C)o1 | 87.35
COC(=O)CC(c1ccc(O)c(Cl)c1)c1oc(C)cc(=O)c1O (stereo not drawn) | -28.31
N#Cc1ccc(C2CC(=O)Nc3c2cnn3C2CCCC2)cc1 (stereo not drawn) | 52.33
CN(C)c1ccc(C(=O)N2CCCC2c2cnn(C)c2)cn1 (stereo not drawn) | -130.6
CC(C)(C#N)c1ccccc1CN(CCO)Cc1ccsc1 | -17.47
